Most compounds without a hit are left out; they make up all but 1.8% or so of the library.
LYPLA2 inh: LYPLA2 inhibitors, primary screen, counter-screen for PME1 inhibitor project, biochemical, fluorescence polarization, FP-Rh probe ABPP | Acyl-protein thioesterase 2 (Homo sapiens), O95372 | 0.38% of 320,000 active | recombinant LYPLA2 | AID 2177, 2009 | inhibition, % at 5.9 µM;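 active means inhibition above the screen-wide mean plus 3 SD, limit set per campaign, cut at about 26% in these data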;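 further: 0% = LYPLA2 with DMSO and 100% = wells lacking LYPLA2 enzyme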
Target sequence (O95372 whole entry, looked up): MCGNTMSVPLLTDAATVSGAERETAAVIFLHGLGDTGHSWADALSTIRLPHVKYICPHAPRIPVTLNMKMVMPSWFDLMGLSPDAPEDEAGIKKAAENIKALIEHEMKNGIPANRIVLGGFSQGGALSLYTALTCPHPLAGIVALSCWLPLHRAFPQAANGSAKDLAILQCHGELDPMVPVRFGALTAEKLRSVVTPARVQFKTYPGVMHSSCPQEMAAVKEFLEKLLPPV
PAD4 inh: human PAD4 inhibitors, primary screen, biochemical, fluorescence polarization, 1536-well format. 0.41% of 330,000 active. Protein-arginine deiminase type-4 (Homo sapiens), Q9UM07. inhibition, % at 6.36 µM. recombinant PAD4, RCA probe fluorescence polarization;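 active means percent inhibition above a cutoff equal to the mean of all tested compounds plus 3 SD, cut at about 15% in these data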;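 further: 0% = PAD4 with RCA probe and DMSO and 100% = probe without PAD4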
GSTO1 inh: inhibitors of recombinant GSTO1, primary screen, counter-screen for RBBP9 inhibitor project, biochemical, fluorescence polarization; Glutathione S-transferase omega-1 (Homo sapiens), P78417; AID 1974, 2009; activity-based probe fluorescence polarization; inhibition, % at 5.96 µM; 1.1% of 300,000 active;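 active means inhibition above the campaign mean inhibition plus 3 SD, cut at about 35% in these data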;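 further: 0% = GSTO1-1 with DMSO and 100% = wells lacking GSTO1-1 enzyme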
Target sequence (P78417 whole entry, looked up): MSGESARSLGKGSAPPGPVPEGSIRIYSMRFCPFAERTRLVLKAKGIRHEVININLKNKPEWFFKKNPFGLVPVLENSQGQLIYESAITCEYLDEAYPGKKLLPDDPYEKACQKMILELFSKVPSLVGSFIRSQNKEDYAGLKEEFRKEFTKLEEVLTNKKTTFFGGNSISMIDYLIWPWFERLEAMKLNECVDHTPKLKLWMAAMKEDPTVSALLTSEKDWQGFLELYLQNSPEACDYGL
Fam108B inh: mouse Fam108B serine hydrolase inhibitors, primary screen, counter-screen for RBBP9 inhibitor project, biochemical, fluorescence polarization | recombinant Fam108B, FP-Rh probe fluorescence polarization | inhibition, % at 9.51 µM | 0.33% of 300,000 active;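 active means inhibition above the screen mean inhibition plus 3 SD, computed separately per campaign, cut at about 18% in these data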;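 further: inhibitors lower polarization as less probe binds the enzyme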
LYPLA1 counter: LYPLA1 inhibitors, primary screen, counter-screen for PME1 inhibitor project, biochemical, fluorescence polarization, FP-Rh probe ABPP; AID 2174, 2009; inhibition, % at 5.9 µM; 0.16% of 320,000 active; recombinant LYPLA1;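 active means inhibition above the mean of all tested compounds plus 3 SD, set per campaign, cut at about 14% in these data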;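 further: inhibitors block serine hydrolase probe labeling of LYPLA1 so polarization falls; 0% = enzyme with DMSO and 100% = wells lacking LYPLA1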
Target sequence (O75608 whole entry, looked up): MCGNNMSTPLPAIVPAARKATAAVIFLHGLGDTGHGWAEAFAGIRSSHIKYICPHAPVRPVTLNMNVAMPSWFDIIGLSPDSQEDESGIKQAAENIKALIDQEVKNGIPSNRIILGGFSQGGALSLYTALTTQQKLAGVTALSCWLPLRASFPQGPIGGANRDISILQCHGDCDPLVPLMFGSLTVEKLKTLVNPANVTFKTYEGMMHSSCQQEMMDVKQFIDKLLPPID
PME-1 primary: PME-1 inhibitors via competitive probe labeling, primary screen, biochemical, fluorescence polarization, FP-Rh probe, HTS. recombinant PME-1. 0.53% of 320,000 active. Protein phosphatase methylesterase 1 (Homo sapiens), Q9Y570. inhibition, % at 5.9 µM. AID 2130, 2009;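 active means inhibition above the campaign mean of all compounds plus 3 SD, cut at about 26% in these data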;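 further: competitive labeling of PME-1 active site by serine hydrolase directed probe; 0% = PME-1 with DMSO and 100% = wells lacking PME-1 enzyme; inhibitors block probe labeling so polarization falls and inhibition rises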
Fam108b confirm: mouse Fam108b serine hydrolase inhibitors, confirmation, counter-screen for RBBP9 inhibitor project, biochemical, fluorescence polarization, triplicate | shares compounds with Fam108B inh | recombinant Fam108b, FP-Rh probe fluorescence polarization | inhibition, % at 9.51 µM | 44% of 930 active | AID 1978, 2009;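 active means inhibition above a limit from the primary screen, the mean over all compounds plus 3 SD, cut at about 19% in these data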;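 further: 0% = median of active Fam108b wells and 100% = catalytically dead S170A mutant; inhibitors free the probe so polarization falls as inhibition rises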
Fam108b ABPP HTS: inhibition of mouse Fam108b by HTS hits, late-stage follow-up, biochemical, gel-based ABPP, soluble recombinant form. shares compounds with Fam108B inh. fluorophosphonate probe. inhibition, % at 20 µM. 44% of 260 active; in the data active means inhibition above about 40%
GSTO1 confirm: GSTO1 inhibitor hit confirmation, counter-screen for RBBP9 inhibitor project, biochemical, fluorescence polarization, triplicate; recombinant GSTO1, probe fluorescence polarization; 54% of 2,400 active; shares compounds with GSTO1 inh; inhibition, % at 5.96 µM;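 active means inhibition above the primary screen's cutoff, its mean inhibition plus 3 SD, cut at about 35% in these data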;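 further: loss of polarization as inhibitors block binding of rhodamine sulfonate ester activity probe; 0% = GSTO1 with DMSO and 100% = wells lacking GSTO1 enzyme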
LYPLA1 conf: LYPLA1 inhibitors, retest, confirmation, counter-screen for PME1 inhibitor project, biochemical, fluorescence polarization, FP-Rh probe ABPP. shares compounds with LYPLA1 counter. recombinant LYPLA1. inhibition, % at 5.9 µM. 69% of 480 active. AID 2233, 2010;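 active means mean inhibition across replicates above the hit cutoff set in the primary screen, cut at about 15% in these data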;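 further: loss of FP-Rh probe labeling of LYPLA1 seen as lower polarization; 0% = LYPLA1 with DMSO and 100% = wells lacking LYPLA1 enzyme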
LYPLA2 confirm: LYPLA2 inhibitors, retest, confirmation, counter-screen for PME1 inhibitor project, biochemical, fluorescence polarization, FP-Rh probe ABPP; shares compounds with LYPLA2 inh; recombinant LYPLA2; inhibition, % at 5.9 µM; 72% of 1,100 active; AID 2232, 2010;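 active means mean inhibition across replicates above the hit cutoff set in the primary screen, cut at about 26% in these data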;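 further: blocked labeling of the enzyme by serine hydrolase FP-Rh probe lowers polarization; 0% = enzyme with DMSO and 100% = wells lacking LYPLA2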
PAD4 confirm: human PAD4 inhibitors, confirmation, biochemical, fluorescence polarization; 28% of 1,200 active; inhibition, % at 6.36 µM; shares compounds with PAD4 inh; recombinant PAD4, RCA probe fluorescence polarization;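 active means mean inhibition across replicates above the hit cutoff set by the earlier primary screen, cut at about 15% in these data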;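 further: inhibitors block active-site labeling by the probe so polarization falls; 0% = PAD4 with probe and DMSO and 100% = probe without PAD4 enzyme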
An asterisk follows results filed as active; x = no result shown.

SMILES	LYPLA2 inh	PAD4 inh	GSTO1 inh	Fam108B inh	LYPLA1 counter	PME-1 primary	GSTO1 confirm	others
COCCN1CC(=O)N2C(c3cccc(OC)c3)c3[nH]c4ccccc4c3C[C@H]2C1=O (some centres undefined)	0	4	-3	0	2	3	x
CC(C)Cc1cc(C(=O)N(C)C2CCCN(Cc3ccccc3F)C2)n(C)n1 (centres undefined)	-1	-1	-10	-6	2	0	x
O=C(NCc1ccc(F)cc1)C1(S(=O)(=O)c2ccc(Cl)cc2)CC1	3	-2	-1	-2	-1	0	x
CCn1c(CSc2nnc3ccccn23)nc2cc(C(=O)O)ccc21	43*	47*	29	50*	39*	41*	x	Fam108b confirm=55*;Fam108b ABPP HTS=0;LYPLA1 conf=52*;LYPLA2 confirm=51*;PAD4 confirm=77*
CC(=O)N(C)c1ccc(N=Cc2cc3c(cc2[N+](=O)[O-])OCO3)cc1	1	-12	12	0	1	0	x
O=C1C=C(O)c2cccc(O)c2C1=O	9	16*	43*	3	0	14	40*	PAD4 confirm=4
CCCCC(=O)NNC(=S)NC(=O)c1ccc(C)cc1	1	0	-6	-2	-1	-8	x
Cc1ccc(C(=O)ON=C2CCN(c3ccc([N+](=O)[O-])cc3)CC2)cc1	55*	0	0	-4	23*	0	x	LYPLA1 conf=28*;LYPLA2 confirm=47*
CCc1ccc(CNc2ccc(O)cc2)cc1	13	15*	86*	37*	6	38*	4	Fam108b confirm=14;PAD4 confirm=3
Cc1[nH]n(-c2ccccc2)c(=O)c1C(=O)Nc1ccccc1	1	-6	-11	2	4	5	x
CSc1ccc(C(c2c(C)[nH][nH]c2=O)c2c(C)[nH][nH]c2=O)cc1	-9	-8	39*	2	-4	-4	0
COc1nc(-c2ccc(Cl)cc2Cl)nc2ccccc12	-9	-1	7	-3	-3	-2	x
Cc1ccc(Cl)cc1NC1=C/C(=N\S(=O)(=O)c2cccs2)c2ccccc2C1=O	4	52*	74*	24*	0	24	94*	Fam108b confirm=20*;PAD4 confirm=54*
CCCOC(=O)c1sc2nc3c(cc2c1N)C(=O)CCC3	4	1	5	3	-3	-1	x
COc1ccc(N2CCN(C(=O)CCNC(=O)c3ccc(C(C)(C)C)cc3)CC2)cc1	6	-1	4	-2	-3	0	x
CCOC(=O)c1cnc(SCC(=O)Nc2ccc(N3CCOCC3)c(Cl)c2)nc1N	12	0	-3	3	16*	4	x	LYPLA1 conf=26*
CCn1c(CSc2n[nH]c(N)n2)nc2cc(C(=O)O)ccc21	38*	51*	22	30*	39*	31*	x	Fam108b confirm=41*;Fam108b ABPP HTS=0;LYPLA1 conf=35*;LYPLA2 confirm=35*;PAD4 confirm=58*
Cc1[nH][nH]c(=O)c1C(c1ccc(-c2ccccc2C(=O)O)o1)c1c(C)[nH][nH]c1=O	5	51*	70*	1	0	-5	8	PAD4 confirm=-6
O=c1[nH]c(Nc2ccccc2)cc2cc(Br)ccc12	6	64*	58*	16	-3	18	19	PAD4 confirm=-6
Cc1c(C(=O)c2ccc(F)cc2F)c2ccccn2c1CCC#N	9	9	39*	7	4	2	4
CCCCNc1c2c3c(cccc3n(C)c1=O)C(=O)c1ccccc1-2	54*	90*	44*	45*	42*	75*	34	Fam108b confirm=49*;Fam108b ABPP HTS=25;LYPLA1 conf=39*;LYPLA2 confirm=37*;PAD4 confirm=81*
C/C(=N\NS(=O)(=O)c1ccc(C)c([N+](=O)[O-])c1)c1cc2ccccc2o1	4	3	2	2	1	-4	x
CC(=O)N1CCN(C(=O)COC(=O)c2oc3ccccc3c2C)CC1	7	1	x	x	2	3	x
CN(C(=S)Nc1cccnc1)c1ccc(O)cc1	-2	31*	83*	1	-4	5	5	PAD4 confirm=0
CCOc1cc(N2CCOCC2)c(OCC)cc1NC(=O)COC(=O)[C@@H]1CCCN1S(=O)(=O)c1ccccc1F	-2	-1	80*	-1	-1	4	80*
SMILES	LYPLA2 inh	PAD4 inh	GSTO1 inh	Fam108B inh	LYPLA1 counter	PME-1 primary	GSTO1 confirm	others
Cc1ccc(NC(=O)c2cccc(C(=O)Nc3ccc(C)cc3C(=O)O)c2)c(C(=O)O)c1	-3	-1	-43	-5	1	2	x
O=C(Nc1ccc(F)cc1)c1cc(-c2ccccn2)nc2c(Cl)cccc12	-4	0	-1	-2	-2	-1	x
CN(C(=S)Nc1ccc(Oc2ccccc2)cc1)c1ccc(O)cc1	3	25*	79*	2	-12	14	2	PAD4 confirm=0
CCN(CC)C(=O)CSc1nc2c(sc(=S)n2CC)c(=O)n1-c1ccccc1	-3	3	-6	0	2	9	x
O=C(NNC(=O)c1ccccc1Br)c1cnccn1	x	-2	x	x	x	x	x
Cc1ccc(C(=O)NC(Cc2ccccc2C(F)(F)F)C(=O)O)cc1 (centres undefined)	x	-2	x	x	x	x	x
O=C1c2ccccc2C(=O)c2c1cccc2N1CCCC1	10	28*	56*	13	4	22	10	PAD4 confirm=1
Cc1cc(=O)[nH]c(NCCO)n1	-8	5	0	-4	-6	-6	x
Nc1nc(-c2cccs2)cs1	-1	19*	67*	-2	-1	1	13	PAD4 confirm=5

Screens: PubChem BioAssay, The Scripps Research Institute Molecular Screening Center
